A word on the inhibition: it is the relative decrease from the control value, in per cent. Read a high inhibition as a strong effect.

The target of this assay is C-X-C chemokine receptor type 6 (Homo sapiens) (UniProt O00574). Description: antagonism of CXCR6 versus CXCR5 signaling – cell-based, CHO-K1 PathHunter beta-arrestin, luminescence, set 4, selectivity assay for CXCR6 antagonist project, profiling panel (AID 651919). The conditions noted are these: run 3, at 79 µM (top of the series).
Chain of C-X-C chemokine receptor type 6 (Homo sapiens) (O00574 whole entry, looked up): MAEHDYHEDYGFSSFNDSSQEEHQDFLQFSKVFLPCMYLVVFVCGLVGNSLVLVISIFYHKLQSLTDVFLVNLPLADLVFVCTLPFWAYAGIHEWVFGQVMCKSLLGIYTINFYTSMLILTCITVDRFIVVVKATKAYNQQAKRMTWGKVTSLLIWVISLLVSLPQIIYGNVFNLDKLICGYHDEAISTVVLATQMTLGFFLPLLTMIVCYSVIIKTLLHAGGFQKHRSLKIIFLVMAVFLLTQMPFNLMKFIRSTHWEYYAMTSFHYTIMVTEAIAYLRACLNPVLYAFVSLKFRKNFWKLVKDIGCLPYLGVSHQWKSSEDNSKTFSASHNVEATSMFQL

Molecule `COc1cc(C(=O)NC2CC3CCCC(C2)N3CC(=O)Nc2ccccc2)cc(OC)c1OC` (configuration not stated) had an inhibition of 92.7%.

For `COc1cc(C(=O)NC2CC3CCCC(C2)N3CC(=O)Nc2ccccc2Cl)cc(OC)c1OC` (configuration not stated), the inhibition was found to be 99.1%.
